# NR2F2 inh = inhibitors of human COUP-TFII (NR2F2); inhibition, % at 8.6 µM; HEK293T NGFI-A luciferase reporter, luminescence; P24468; actives 0.7% (n = 370,000);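 active means inhibition above a per-plate cutoff, mean inhibition of test wells between control levels plus 3 SD, cut at about 38% in these data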;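 further: cells cotransfected with COUP-TFII expression vector driving the NGFI-A reporter; 0% = median of COUP-TF2 test wells and 100% = reporter-only cells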
# SRC3 inh = human NCOA3 inhibition | inhibition, % at 3.6 µM | HEK293 GAL4-SRC3 luciferase reporter, luminescence | actives 0.17% (n = 360,000);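 active means inhibition above a per-campaign cutoff, the mean of all compounds plus 3 SD, cut at about 60% in these data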;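 further: 0% = DMSO-treated cells and 100% = gossypol-treated cells at 36 µM; higher means less SRC3-driven luciferase light from the GAL4 reporter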
# NCOA2 inhibitor = inhibits human steroid receptor coactivator 2 | HEK293 GAL4-SRC2 luciferase reporter, luminescence | inhibition, % at 9 µM | actives 0.17% (n = 370,000);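 active means inhibition above the mean inhibition of all tested compounds plus 3 SD, set per campaign, cut at about 52% in these data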;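 further: 0% = DMSO treated cells and 100% = cells given Gossypol at 36 µM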
# Target sequence (Q15596 whole entry, looked up, the tested form may be a part): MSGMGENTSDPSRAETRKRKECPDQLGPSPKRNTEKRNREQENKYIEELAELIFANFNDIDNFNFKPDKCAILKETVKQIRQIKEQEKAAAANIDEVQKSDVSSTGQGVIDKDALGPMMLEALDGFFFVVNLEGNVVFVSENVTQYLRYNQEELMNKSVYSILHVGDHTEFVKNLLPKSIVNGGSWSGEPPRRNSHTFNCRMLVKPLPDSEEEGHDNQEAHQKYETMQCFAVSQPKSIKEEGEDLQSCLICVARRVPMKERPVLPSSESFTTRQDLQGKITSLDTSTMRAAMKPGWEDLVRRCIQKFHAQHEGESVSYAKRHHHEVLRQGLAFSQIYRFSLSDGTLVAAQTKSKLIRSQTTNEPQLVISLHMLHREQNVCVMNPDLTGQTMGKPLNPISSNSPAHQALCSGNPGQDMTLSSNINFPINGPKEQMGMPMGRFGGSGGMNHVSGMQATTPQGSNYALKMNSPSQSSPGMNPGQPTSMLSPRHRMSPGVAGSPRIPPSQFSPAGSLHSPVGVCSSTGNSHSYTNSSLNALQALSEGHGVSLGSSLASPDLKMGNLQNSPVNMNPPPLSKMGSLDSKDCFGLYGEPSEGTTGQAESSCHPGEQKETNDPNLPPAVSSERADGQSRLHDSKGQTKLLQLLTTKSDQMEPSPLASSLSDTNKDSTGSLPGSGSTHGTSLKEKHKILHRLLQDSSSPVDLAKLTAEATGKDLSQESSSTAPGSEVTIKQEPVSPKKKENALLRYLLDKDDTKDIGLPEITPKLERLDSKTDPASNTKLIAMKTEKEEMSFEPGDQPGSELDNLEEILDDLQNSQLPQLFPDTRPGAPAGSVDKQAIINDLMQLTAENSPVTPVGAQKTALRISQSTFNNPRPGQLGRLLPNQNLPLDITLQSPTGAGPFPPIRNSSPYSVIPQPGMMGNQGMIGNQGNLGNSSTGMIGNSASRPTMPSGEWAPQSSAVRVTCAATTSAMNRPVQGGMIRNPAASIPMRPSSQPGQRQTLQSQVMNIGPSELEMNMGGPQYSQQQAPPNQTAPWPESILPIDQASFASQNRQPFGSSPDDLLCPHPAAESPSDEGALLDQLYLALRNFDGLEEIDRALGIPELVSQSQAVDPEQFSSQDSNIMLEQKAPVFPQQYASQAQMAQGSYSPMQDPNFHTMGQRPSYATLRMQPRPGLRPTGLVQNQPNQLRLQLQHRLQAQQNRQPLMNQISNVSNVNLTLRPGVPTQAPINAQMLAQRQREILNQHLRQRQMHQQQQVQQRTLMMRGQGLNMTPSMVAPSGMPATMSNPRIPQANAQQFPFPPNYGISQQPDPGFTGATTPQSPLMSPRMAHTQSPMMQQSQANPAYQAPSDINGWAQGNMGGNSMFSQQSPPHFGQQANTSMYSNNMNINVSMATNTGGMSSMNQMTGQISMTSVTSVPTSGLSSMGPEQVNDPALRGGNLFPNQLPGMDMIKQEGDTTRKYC
# NCOA1 inh = human NCOA1 inhibition. actives 0.12% (n = 360,000). HEK293 GAL4-SRC1 luciferase reporter, luminescence. AID 588354. inhibition, % at 3.6 µM;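 active means inhibition above the campaign mean plus 3 SD, with each screening campaign given its own cutoff, cut at about 60% in these data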;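 further: 0% = DMSO treated cells and 100% = gossypol at 36 µM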
# GalR3 antagonist = antagonists of human GalR3. O60755. actives 0.44% (n = 360,000). inhibition, % at 3 µM. HEK293 GalR3-CNG cAMP membrane potential fluorescence; galR3 body fused to GalR1 C-terminus;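 active means inhibition above the screen-wide average plus 3 SD, cut at about 13% in these data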;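 further: forskolin and galanin both at EC90 stimulate the cells; cAMP rise reported by CNG channel membrane potential dye signal; 0% = forskolin plus galanin with DMSO and 100% = forskolin alone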
# NR5A2 inv ag = NR5A2 inverse agonism in reporter assay; inhibition, % at 3.6 µM; O00482; actives 0.13% (n = 360,000); HEK293T StAR-luciferase reporter, LRH-1 transfected, 24 h; AID 602396;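 active means inhibition above the mean inhibition of all tested compounds plus 3 SD, cut at about 73% in these data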;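 further: 0% = DMSO wells and 100% = reporter-only cells lacking LRH-1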
# VP16 Luc counter = VP16 inhibition counter-screen for COUP-TFII | HEK293 Gal4-VP16 luciferase reporter, luminescence | shares compounds with NR2F2 inh | actives 25% (n = 2,500) | inhibition, % at 8.5 µM; in the data active means inhibition above about 13%
# NR2F2 inh conf = COUP-TFII (NR2F2) inhibition, confirmation assay. shares compounds with NR2F2 inh. HEK293 NGFI-A luciferase reporter, luminescence. inhibition, % at 8.5 µM. actives 45% (n = 2,500). AID 687008;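 active means mean inhibition over three repeats above a set limit taken from the earlier primary screen, cut at about 38% in these data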;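 further: 100% = cells given the luciferase reporter alone without the COUP-TF2 vector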
# * hit, by the source's call; · = not tested or not shown. Only some compounds are listed: those with a hit (about 1.1% of all), similar ones and a draw of the others.
SMILES,NR2F2 inh,SRC3 inh,NCOA2 inhibitor,NCOA1 inh,GalR3 antagonist,NR5A2 inv ag,VP16 Luc counter,NR2F2 inh conf
CCOc1ccc(-c2csc(Cn3c(CN4CCN(C)CC4)nc4ccccc4c3=O)n2)cc1,39.3*,16.9,16.1,-8.6,-6.3,-28.8,-11.1,7.1
CC(C)NS(=O)(=O)c1ccc(OCC(=O)N2CCN(c3ccccc3)CC2)cc1,15.5,6.7,5.1,-6.1,-3.6,-9.3,·,·
COCC(C)n1c(C)cc(C(=O)COC(=O)c2cc(=O)[nH]c3ccccc23)c1C (stereo not drawn),62.3*,36.9,24.4,33.4,-4.2,4.7,2.7,58.0*
COC(=O)[C@]12C[C@H](CC(=O)NCc3cccc4ccccc34)C(=O)N(CCC3=CCCCC3)C1=C[C@H](C(C)C)O[C@@H]2C1CC1,13.8,·,-13.5,·,·,·,·,·
COc1ccc(CCNc2ncnc3[nH]ncc23)cc1OC,26.6,9.7,8.8,-21.3,-2.3,-5.5,·,·
CCc1nc(C)cn1S(=O)(=O)c1cc(C)c(OC)cc1C,-8.7,-2.0,-11.0,-17.3,-0.1,-31.0,·,·
CCOC(=O)[C@]12CCCC=C1N(CCC1=CCCCC1)C(=O)[C@H](CC(=O)NCc1ccccc1)C2,4.6,·,-17.4,·,-5.3,0.5,·,·
CCC1CSC(Nc2ccc(C(=O)/C=C/c3ccc(Br)cc3)cc2)=N1 (stereo not drawn),8.9,6.4,-2.4,-16.5,-2.4,-26.3,·,·
O=C(Nc1nc2c(s1)CCCC2)c1ccc(S(=O)(=O)N2CCCc3ccccc32)cc1,49.7*,22.3,15.3,2.8,-3.0,13.5,-7.6,31.2
CC(C)Nc1ncnc2c1ncn2[C@H]1CN(Cc2ccc(-c3ccccc3)cc2)C[C@@H](CO)O1,49.2*,-2.6,24.5,18.0,-3.5,23.6,2.7,17.6
COc1ccc(-c2nc3ccccc3n2Cc2ccc(C)cc2)cc1,2.8,-24.2,-16.1,-22.6,-5.0,-7.0,·,·
COc1ccc(CN2C(=O)c3ccnn3CC2(C)c2nnnn2-c2c(C)cccc2C)cc1 (stereo not drawn),6.5,·,3.4,·,·,·,·,·
CCCCCc1ccc(OCCCC[n+]2ccc(C)cc2)c(CCCCC)c1,56.3*,11.6,-16.8,-1.2,6.5,42.3,20.6*,31.9
Cc1c(C(=O)NCc2ccccc2C(F)(F)F)sc(=O)n1Cc1ccc(S(=O)(=O)N(C)C)cc1,11.5,9.2,-3.6,-9.8,-2.8,7.9,·,·
O=C(NCCCc1ccccc1)C1CCN(c2nc(-c3ccc(Br)cc3)cs2)CC1,37.4*,·,·,·,·,·,-1.1,0.9
O=C(c1ccc(Oc2ccc([N+](=O)[O-])cc2)cc1)N1CCCCCC1,46.5*,5.8,8.1,15.2,-9.1,0.9,-5.4,14.2
COc1cc(C(=O)NC2CCCc3c2cnn3-c2ccccc2F)cc(OC)c1OC (stereo not drawn),46.4*,36.7,10.4,15.8,-9.8,33.4,-9.3,19.0
Cc1ccc(C2NC(=O)c3[nH]nc(-c4ccccc4)c32)cc1 (stereo not drawn),8.9,·,2.0,·,-1.2,·,·,·
Fc1ccc(-n2nnnc2-c2cnc(-c3cccs3)nc2C(F)(F)F)cc1,52.9*,25.9,28.2,30.4,-3.9,5.2,8.7,38.5*
O=C(COC(=O)c1ccc2c(c1)OCO2)Nc1ccccc1F,5.2,10.8,12.5,-4.3,-5.8,-23.3,·,·
COC(=O)C1=C(C)N(C)C(=NCc2ccccc2)NC1c1ccccc1C(F)(F)F (stereo not drawn),-18.8,·,-5.5,·,-9.1,·,·,·
N#Cc1cc2cc3c(cc2nc1SCC(=O)N1CCOCC1)OCCO3,46.4*,29.6,12.5,-13.8,-6.6,26.0,24.2*,59.0*
CCOc1cc(/C=C2\CN(CC)C/C(=C\c3ccc(O)c(OCC)c3)C2=O)ccc1O,79.1*,43.0,10.5,51.1,-6.5,45.6,48.3*,72.0*
CC1(C)N=C(N)N=C(N)N1c1ccc(Oc2ccc(Cl)cc2)c(Cl)c1,69.2*,22.8,13.9,23.4,5.8,37.3,15.7*,65.1*
O=C(c1cc(COc2ccc3ncccc3c2)on1)N1CCCCCC1,43.0*,26.4,10.7,12.4,41.5*,33.8,3.7,49.2*
C=C1C(=O)[C@]23C[C@H]1CC[C@H]2[C@]1(C)CCC[C@@](C)(C(=O)OC)[C@H]1C[C@@H]3O,94.5*,·,84.0*,·,·,·,70.9*,59.6*
COc1ccc(-c2sc3ccc(N4CCOCC4)cc3c2C#CC2(O)CCCCC2)cc1,-6.4,-2.2,-19.9,-17.2,-7.1,-2.5,·,·
